Reference: PubChem BioAssay (NCI)
The panel holds about 83,000 compounds, 20% with a hit somewhere; the sample as a whole holds those more often.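 Negative percent growth values reflect cell death: -40 means 40% of the cells present at the start died, and -100 means all died.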 Values without a mark were called inactive. Active and inactive are the calls of the source. Rule for the calls: active = growth percent below 10; inactive = the rest.

What was measured:
Assay in all cases: NCI-60 one-dose screen, 48 h (100 = growth as untreated, 0 = no growth, -100 = all killed)
Conditions in all cases: 10 µM unless noted
SK-MEL-2 melanoma = test system: SK-MEL-2 melanoma
SN12C renal = test system: SN12C renal
UO-31 renal = test system: UO-31 renal
TK-10 renal = test system: TK-10 renal
ACHN renal = test system: ACHN renal
CAKI-1 renal = test system: CAKI-1 renal
A498 renal = test system: A498 renal
CCRF-CEM leukemia = test system: CCRF-CEM leukemia
MOLT-4 leukemia = test system: MOLT-4 leukemia

SMILES	growth (SK-MEL-2 melanoma)	growth (SN12C renal)	growth (UO-31 renal)	growth (TK-10 renal)	growth (ACHN renal)	growth (CAKI-1 renal)	growth (A498 renal)	growth (CCRF-CEM leukemia)	growth (MOLT-4 leukemia)
COc1cc(NC(=O)CSc2nc3ccc(C)cc3c(=O)n2-c2ccccc2)cc(OC)c1OC	86.5%	92.8%	51%	104%	90.2%	88.4%	62.7%	83.9%	59.2%
Oc1ccc(Cl)cc1-c1cc(-c2ccc(Cl)cc2)n[nH]1	90.7%	61.5%	29%	102%	52.8%	47.7%	84.3%	36.7%	39.5%
Nc1c(C(=O)Nc2cccc([N+](=O)[O-])c2)sc2nc3c(cc12)C(O)CCC3 (stereo unspecified)	26.2%	65.8%	69%	76.6%	92.1%	66.7%	27.6%	37.2%	42.2%
O=C(Nc1cc(C(F)(F)F)cc(C(F)(F)F)c1)Nc1ccc(OCc2nnc(-c3ccc(Cl)cc3)o2)c(F)c1	-37.9% (active)	11.1%	-2.51% (active)	21.1%	-6.91% (active)	4.76% (active)	-7.1% (active)	6.66% (active)	18%
FC(F)(F)c1cccc(-n2nnc3cnc(Nc4ccc(N5CCCCC5)cc4)nc32)c1	96.8%	91%	100%	97.2%	56%	72.9%	89.4%	34.1%	63%
COc1cc(CCn2nnc3c(Nc4ccc(N5CCOCC5)cc4)ncnc32)cc(OC)c1	115%	103%	86.9%	123%	97.4%	93.9%	80.4%	84.5%	76.4%
CC(=O)Nc1nc(C(=O)N2N=C(C)/C(=C/c3cccs3)C2=O)cs1	98.4%	110%	84%	107%	113%	98.6%	115%	92.4%	79.1%
Cc1cc2c(c(=O)o1)C(c1ccc(OC(=O)N3CCOCC3)cc1)C(C#N)=C(N)O2 (stereo unspecified)	91.3%	108%	90.2%	95.6%	102%	95.2%	106%	111%	98.3%
CC[C@H](C)[C@@H]1NC(=O)[C@H]([C@@H](C)O)NC(=O)C(Cc2ccccc2)NC(=O)[C@@H]2CCCN2C(=O)C(C(C)C)NC(=O)C(Cc2ccccc2)NC(=O)CNC(=O)[C@@H]2CCCN2C1=O (stereo partly specified)	88.9%	72.5%	36.8%	116%	58.7%	37.6%	26.1%	20%	7.99% (active)
C=CCn1c(C)nc2ccc(Nc3nc(Nc4ccc(F)cc4)nc4ccccc34)cc21	58.1%	66.2%	37.4%	82.3%	67.6%	58.2%	59.9%	22.5%	-5.55% (active)
O=C(Nc1cccc(C(F)(F)F)c1)Nc1ccc(OCc2nnc(-c3ccccc3)o2)c(F)c1	67.8%	52.8%	26.9%	60.2%	6.63% (active)	36.9%	43.5%	8.15% (active)	17%
COc1cc(/C=C2\CCCC3=C2N=C2SC(C)=NN2C3c2cc(OC)c(OC)c(OC)c2)cc(OC)c1OC (stereo unspecified)	77.5%	-5.64% (active)	8.14% (active)	75.9%	-7.34% (active)	-38.1% (active)	-0.731% (active)	-10% (active)	-7.59% (active)
CC(=O)Nc1ccc(S(=O)(=O)N2C(=O)CCC2C(=O)Nc2ccc(Br)cc2)cc1 (stereo unspecified)	36.1%	49.9%	21.9%	63.6%	45.3%	32.3%	16.8%	2.98% (active)	5.48% (active)
COc1cccc(NC(=O)c2sc3nc4c(cc3c2N)CCCC4)c1	33.7%	58.9%	40%	55.7%	44.2%	31%	17.6%	13.6%	17.8%
Clc1cccc(Cl)c1Cn1c(-c2cncs2)nc2ccccc21	73.3%	81.6%	68.3%	85.1%	86.8%	66.5%	125%	85%	62.9%
CCC1CCc2nc3sc(C(=O)Nc4cccc(C)c4)c(N)c3cc2C1 (stereo unspecified)	54.6%	90.8%	83.6%	78.3%	87%	78.1%	45.4%	47.7%	52.6%
Cc1ccc(C2=NN(c3ccc(S(=O)(=O)NC(=O)NCc4ccccc4)cc3)C(c3ccc(N(C)C)cc3)C2)c(C)c1 (stereo unspecified)	40.9%	46.5%	38.3%	66.5%	44.7%	47.7%	51%	42%	23.1%
CC1=C(C#N)C(C)(C)C(C#N)=C(C)N1	109%	99.5%	91.1%	103%	101%	103%	88.6%	98%	102%
Oc1ccc(N=Cc2ccccc2)cc1	94%	96.5%	77.5%	108%	57.3%	105%	78.1%	5.42% (active)	3.61% (active)
COC(=O)[C@H]1[C@H](OC)[C@@H](OC(=O)/C=C/c2ccncc2)CC2CN3CCc4c([nH]c5cc(OC)ccc45)[C@@H]3C[C@@H]21 (stereo partly specified)	103%	70.2%	56.9%	91.6%	63%	53.3%	31.5%	57.5%	78.2%
COC1=CC(c2ccc[nH]2)=N/C1=C\c1[nH]c(C)c(C(=O)CCCCC(=O)Nc2ccccc2)c1C	90.7%	73.5%	49.9%	-11.9% (active)	95.8%	3.42% (active)	116%	58.9%	76.6%
COc1ccc(C2=CC(c3ccc(Oc4ccnc5cc(Cl)ccc45)c(OC)c3)c3c(nc(OC)[nH]c3=O)N2)cc1 (stereo unspecified)	91.9%	63.7%	56.5%	98.5%	57.3%	82.9%	69.6%	26.8%	7.77% (active)
COc1ccc(C2=NN(c3ccc(S(N)(=O)=O)cc3)C(c3cn(-c4ccccc4)nc3-c3ccc(Cl)cc3)C2)cc1 (stereo unspecified)	94.7%	96.7%	60.5%	90.6%	95.4%	90.9%	76.4%	73.3%	69.2%
Cc1cc(Nc2nc(-c3ccncc3)nc3ccccc23)n[nH]1	57.6%	61.6%	33.4%	62%	40.2%	-6.19% (active)	4.45% (active)	67.6%	60.5%
COc1cc(/C=C2\CCCC3=C2NC(C)=NC3c2cc(OC)c(OC)c(OC)c2)cc(OC)c1OC (stereo unspecified)	26.6%	10.8%	51.1%	44.5%	12.5%	11.4%	16.3%	-19.1% (active)	-22.9% (active)
Clc1nc2ccccc2nc1CI	64.3%	54.3%	69.2%	166%	92.1%	97.8%	120%	-4.61% (active)	20.2%
CCNC(=O)CCCCC(=O)c1c(C)[nH]c(/C=C2\N=C(c3ccc[nH]3)C=C2OC)c1C	40.8%	23.3%	-100% (active)	-61.6% (active)	-3.69% (active)	-29.9% (active)	95.8%	42.2%	79.8%
CC(=O)Nc1nc(C(=O)N2N=C(C)/C(=C/c3ccc(Cl)cc3)C2=O)cs1	90.5%	105%	82.4%	123%	108%	100%	117%	99.6%	91.7%
O=c1c2cccc3c(Nc4ccc(F)cc4)ccc(c32)c2nc3ccccc3n12	103%	87.8%	49.2%	75.3%	87.9%	79.9%	66.2%	94.1%	89.9%
